Only a selection was taken, and the strongest signals are over-represented in it overall.
Tests used:
Experiment in all cases: glycan array binding signal (z-score within array); higher = stronger binding
Conditions in all cases: glycan notation: IUPAC condensed, linker removed
[1] = molecular target: Fuc(a1-2)Gal(b1-3)GlcNAc(b1-3)[Fuc(a1-3)[Gal(b1-4)]GlcNAc(b1-6)]Gal(b1-4)Glc
Procedure, shortened: (§1)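 Columns mapping to the same glycan were averaged after glycan names were converted to IUPAC-condensed notation. The data come from 3228 arrays in the Consortium for Functional Glycomics database, limited to those with an available protein sequence. Binding is reported as a within-array Z-score averaged across arrays of one protein sequence and across linkers.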

[2] = molecular target: Fuc(a1-2)Gal(b1-3)GlcNAc(b1-3)[Neu5Ac(a2-6)Gal(b1-4)GlcNAc(b1-6)]Gal(b1-4)Glc
Procedure, shortened: as §1

[3] = molecular target: Fuc(a1-2)Gal(b1-4)[Fuc(a1-3)]GlcNAc(b1-3)GalNAc
Procedure, shortened: as §1

[4] = molecular target: Fuc(a1-2)[Gal(a1-3)]Gal(b1-3)GlcNAc(b1-2)Man(a1-3)[Fuc(a1-2)[Gal(a1-3)]Gal(b1-3)GlcNAc(b1-2)Man(a1-6)]Man(b1-4)GlcNAc(b1-4)[Fuc(a1-6)]GlcNAc
Procedure, shortened: as §1

[5] = molecular target: Fuc(a1-2)[GalNAc(a1-3)]Gal(b1-4)[Fuc(a1-3)]GlcNAc(b1-3)GalNAc
Procedure, shortened: as §1

[6] = molecular target: Fuc(a1-2)[GalNAc(a1-4)]Gal(b1-4)GlcNAc
Procedure, shortened: as §1

[7] = molecular target: Fuc(a1-3)[Gal(b1-4)]GlcNAc(b1-2)Man(a1-3)[Fuc(a1-3)[Gal(b1-4)]GlcNAc(b1-2)Man(a1-6)]Man(b1-4)GlcNAc(b1-4)[Fuc(a1-6)]GlcNAc
Procedure, shortened: as §1

[8] = molecular target: Fuc(a1-3)[Gal(b1-4)]GlcNAc(b1-6)GalNAc
Procedure, shortened: as §1

[9] = molecular target: Gal(a1-3)Fuc(a1-2)Gal(b1-4)GlcNAc(b1-3)[Gal(a1-3)Fuc(a1-2)Gal(b1-4)GlcNAc(b1-6)]GalNAc
Procedure, shortened: as §1

[10] = molecular target: Gal(a1-3)Gal(b1-4)[Fuc(a1-3)]GlcNAc
Procedure, shortened: as §1

Gal(a1-3)GalNAc = molecular target: Gal(a1-3)GalNAc
Procedure, shortened: as §1

[11] = molecular target: Gal(b1-4)GlcNAc(b1-2)Man(a1-3)[Gal(b1-4)GlcNAc(b1-2)Man(a1-6)]Man(b1-4)GlcNAc(b1-4)[Fuc(a1-6)]GlcNAc
Procedure, shortened: as §1

[12] = molecular target: Gal(b1-4)GlcNAc(b1-2)[Gal(b1-4)GlcNAc(b1-6)]Man(a1-6)[Gal(b1-4)GlcNAc(b1-2)Man(a1-3)]Man(b1-4)GlcNAc(b1-4)GlcNAc
Procedure, shortened: as §1

[13] = molecular target: Gal(b1-4)GlcNAc(b1-3)Gal(b1-4)GlcNAc
Procedure, shortened: as §1

Gal(b1-6)Gal = molecular target: Gal(b1-6)Gal
Procedure, shortened: as §1

[14] = molecular target: Gal3S(b1-4)[Fuc(a1-3)]Glc6S
Procedure, shortened: as §1

Gal4S(b1-4)GlcNAc = molecular target: Gal4S(b1-4)GlcNAc
Procedure, shortened: as §1

Gal6S(b1-4)Glc = molecular target: Gal6S(b1-4)Glc
Procedure, shortened: as §1

Gal6S(b1-4)GlcNAc = molecular target: Gal6S(b1-4)GlcNAc
Procedure, shortened: as §1

Glc(a1-4)Glc = molecular target: Glc(a1-4)Glc
Procedure, shortened: as §1

[15] = molecular target: GlcNAc(a1-4)Gal(b1-3)GlcNAc
Procedure, shortened: as §1

[16] = molecular target: GlcNAc(a1-4)Gal(b1-4)GlcNAc(b1-3)Gal(b1-4)GlcNAc
Procedure, shortened: as §1

[17] = molecular target: GlcNAc(a1-4)Gal(b1-4)GlcNAc(b1-3)Gal(b1-4)[Fuc(a1-3)]GlcNAc(b1-3)Gal(b1-4)[Fuc(a1-3)]GlcNAc
Procedure, shortened: as §1

[18] = molecular target: GlcNAc(b1-3)[GlcNAc(b1-6)]GalNAc
Procedure, shortened: as §1

Kdn(a2-3)Gal(b1-3)GlcNAc = molecular target: Kdn(a2-3)Gal(b1-3)GlcNAc
Procedure, shortened: as §1

[19] = molecular target: Man(a1-2)Man(a1-3)[Man(a1-2)Man(a1-6)]Man(a1-6)[Man(a1-2)Man(a1-2)Man(a1-3)]Man
Procedure, shortened: as §1

[20] = molecular target: Man(a1-2)Man(a1-3)[Man(a1-2)Man(a1-6)]Man(a1-6)[Man(a1-2)Man(a1-2)Man(a1-3)]Man(b1-4)GlcNAc(b1-4)GlcNAc
Procedure, shortened: as §1

[21] = molecular target: Man(a1-2)Man(a1-6)[Man(a1-3)]Man(a1-6)[Man(a1-2)Man(a1-2)Man(a1-3)]Man(b1-4)GlcNAc(b1-4)GlcNAc
Procedure, shortened: as §1

[22] = molecular target: Neu5Ac(a2-3)Gal(b1-3)GlcNAc(b1-3)GalNAc
Procedure, shortened: as §1

[23] = molecular target: Neu5Ac(a2-3)Gal(b1-4)[Fuc(a1-3)]GlcNAc(b1-3)GalNAc
Procedure, shortened: as §1

[24] = molecular target: Neu5Ac(a2-3)Gal6S(b1-4)[Fuc(a1-3)]GlcNAc
Procedure, shortened: as §1

[25] = molecular target: Neu5Ac(a2-6)Gal(b1-4)GlcNAc(b1-2)Man(a1-3)[Neu5Ac(a2-6)Gal(b1-4)GlcNAc(b1-2)Man(a1-6)]Man(b1-4)GlcNAc(b1-4)GlcNAc
Procedure, shortened: as §1

[26] = molecular target: Neu5Ac(a2-6)Gal(b1-4)GlcNAc(b1-2)Man(a1-6)Man(b1-4)GlcNAc(b1-4)GlcNAc
Procedure, shortened: as §1

[27] = molecular target: Neu5Ac(a2-6)GlcNAc(b1-4)GlcNAc
Procedure, shortened: as §1

[28] = molecular target: Neu5Ac(a2-6)GlcNAc(b1-4)GlcNAc(b1-4)GlcNAc
Procedure, shortened: as §1

[29] = molecular target: Neu5Ac9Ac(a2-3)Gal(b1-4)GlcNAc
Procedure, shortened: as §1

B1: NanI (Corynebacterium diphtheriae), C6JSW7 (protein)
chain: MTNTLESNPMTTTTGALTITFATTCDGPLAHIPHHLDLNIIHGRIQGTTAHRRIDAEDPDGLDDGLPHHLCLSVDTTGTHLFIDGYEAFSTTQTEWFDTSELTLNPHGDLTIIDHQILNHAPTPRQARNLAPAAEPLVWFAGSHLSTRDTQRISHLTHGSLRLLMKTRGTGQGGVAFQAHTINGDLTLEIIDGTLIFSVRCHDEDYVRITAPGRWDDGQIYDVVIVCGRGATDIYVDGQQLIHSPGAAFFNDLSGELSVHIGTAASGVRLFGEVQSGMIYPHVFNHHQVQRLATVEPIATQALFDCLLDGAQSYRIPSLITTDSGVIIAGADKRVSIANDAPNDIDFVLRRSVDGGRTWQPPRTILQLPDTACVTDSVLLQDHTTGRIFAFLDQFPAGIGQPNAAFGTGFDADGNRIGHFADGSTCTMPREVDQLEASFFSDPHTAPPGIVFQHPSCHLWMLTSDDDGLTWSTPRDLTPDVKEEWMRFCGTSPGNGIQLQRDTHAGRLLIPMYYTKGDQFFAAALYSDDHGDTWHRGESPDLEMYESTLVEASDGSVLLWARNQHPSGAVAHARSTDGGHSWSQVTFNPNVPEIFSQPNALRVTNPDGIIFANASQLLPFRGRGVLRMSTNDGASWQHNRVFNPRHYVYQCMTQLPDGSIGLLWEREMQGLFFSIIPMTWIMQGYAL
glycan array binding signal (z-score) [1]: 0.007
glycan array binding signal (z-score) [2]: 0.292
glycan array binding signal (z-score) [3]: 6.81
glycan array binding signal (z-score) [4]: 0.442
glycan array binding signal (z-score) [5]: 3.26
glycan array binding signal (z-score) [6]: -0.77
glycan array binding signal (z-score) [7]: 4.32
glycan array binding signal (z-score) [8]: 3.36
glycan array binding signal (z-score) [9]: 0.813
glycan array binding signal (z-score) [10]: -1.04
glycan array binding signal (z-score) (Gal(a1-3)GalNAc): -0.16
glycan array binding signal (z-score) [11]: 0.309
glycan array binding signal (z-score) [12]: 8.52
glycan array binding signal (z-score) [13]: -0.586
glycan array binding signal (z-score) (Gal(b1-6)Gal): 0.892
glycan array binding signal (z-score) [14]: -0.197
glycan array binding signal (z-score) (Gal4S(b1-4)GlcNAc): -0.503
glycan array binding signal (z-score) (Gal6S(b1-4)Glc): -0.205
glycan array binding signal (z-score) (Gal6S(b1-4)GlcNAc): -0.815
glycan array binding signal (z-score) (Glc(a1-4)Glc): -0.173
glycan array binding signal (z-score) [15]: -0.205
glycan array binding signal (z-score) [16]: 4.05
glycan array binding signal (z-score) [17]: 9.15
glycan array binding signal (z-score) [18]: -0.477
glycan array binding signal (z-score) (Kdn(a2-3)Gal(b1-3)GlcNAc): 0.075
glycan array binding signal (z-score) [19]: 0.157
glycan array binding signal (z-score) [20]: -0.074
glycan array binding signal (z-score) [21]: 1.28
glycan array binding signal (z-score) [22]: -0.319
glycan array binding signal (z-score) [23]: 3.03
glycan array binding signal (z-score) [24]: -0.34
glycan array binding signal (z-score) [25]: 0.411
glycan array binding signal (z-score) [26]: -0.415
glycan array binding signal (z-score) [27]: 0.019
glycan array binding signal (z-score) [28]: -0.157
glycan array binding signal (z-score) [29]: -0.533

Source: the supplement of paper PMC8728848
